Measured values reported in the supplement of paper PMC7156485.
Values without a mark were called inactive.

system: TDF; experiment: H1.0 immunofluorescence intensity relative to DMSO (% of DMSO); higher = stronger H1.0 induction, active = 120 or more; conditions: concentration: 10 µM; 24 h
Method in brief: (§1)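 Using 384-well plates with 800 cells per well in RPMI plus 10% FBS, HCC1569 and TDF cells were exposed to compounds at 10 µM, in triplicate, for 24 h at 37 °C. Imaging of six fields per well at ×10 followed H1.0 and DAPI staining. The reported quantity, H1.0 nuclear intensity or cell number, is a median of replicates given as percent of the plate control, and HCC1569 values were smoothed for positional effects.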
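Note: TDF is a line of transformed human dermal fibroblasts of mesenchymal origin.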

Question: Which H1.0 immunofluorescence intensity does the source give for CC(C)N(CCC(C(N)=O)(c1ccccc1)c1ccccn1)C(C)C (stereo not given) [Disopyramide] here?
Answer: 103

Question: CC1OC(=O)C2CC3CCCCC3C(C=CC3CCCC(C)N3C)C12 (stereo not given) [Himbacine] was tested. Which H1.0 immunofluorescence intensity did it give?
Answer: 92.4

Question: Which H1.0 immunofluorescence intensity does the source give for COc1ccc2c(c[n+](C)c3c4cc5c(cc4ccc23)OCO5)c1OC.[Cl-] [Chelerythrine Chloride] here?
Answer: 94

Question: For COc1ccc2c(c1O)-c1cccc3c1C(C2)N(C)CC3.Cl (stereo not drawn) [R(-)-Apocodeine hydrochloride], which H1.0 immunofluorescence intensity is on record?
Answer: 97.6

Question: NC(=NN=Cc1ccc(-c2cccc([N+](=O)[O-])c2)o1)N[N+](=O)[O-] [ERK Inhibitor III] was tested. Which H1.0 immunofluorescence intensity did it give?
Answer: 95.3

Question: Which H1.0 immunofluorescence intensity does the source give for CCCCCC=CCC=CCC=CCC=CCCCC(=O)NCCO [Anandamide (20:4, n-6)] here?
Answer: 99.2

system: HCC1569; experiment: H1.0 immunofluorescence intensity relative to DMSO (% of DMSO); higher = stronger H1.0 induction, active = 140 or more; conditions: concentration: 10 µM; 24 h
Method in brief: as §1

Question: CCN1CC2(COC)CCC(O)C34C5CC6C(OC)CC(O)(C(CC23)C14)C5C6OC(C)=O (stereo not given) [Condelphine] was tested. Which H1.0 immunofluorescence intensity did it give?
Answer: 102

Question: For COc1cc2c(c(OC)c1OC)-c1ccc(SC)c(=O)cc1C(NC(C)=O)CC2 (stereo not given) [Thiocolchicine], which H1.0 immunofluorescence intensity is on record?
Answer: 155 (active)

Question: With Br.CN1C2CC(OC(=O)C(CO)c3ccccc3)CC1C1OC12 (single isomer, unassigned; (-)) [(-)-Scopolamine hydrobromide] as the molecule, how does the H1.0 immunofluorescence intensity read?
Answer: 103

Question: With C[N+](C)(C)CC(=O)O.[Cl-] [Betaine hydrochloride] as the molecule, how does the H1.0 immunofluorescence intensity read?
Answer: 82.7

Question: How did the H1.0 immunofluorescence intensity turn out when COc1cc2c(c(OC)c1OC)-c1ccc(OC)c(=O)cc1C(NC(C)=O)CC2 (stereo not given) [Colchicine] was run?
Answer: 132

Question: Which H1.0 immunofluorescence intensity does the source give for Cl.c1ccc(C2CC2)c(OCC2=NCCN2)c1 [Cirazoline hydrochloride] here?
Answer: 87.7

Question: With Cl.O=C1CCC2(O)C3Cc4ccc(O)c5c4C2(CCN3CC2CC2)C1O5 (stereo not given) [Naltrexone.HCl] as the molecule, how does the H1.0 immunofluorescence intensity read?
Answer: 99.8

Question: CCC(C)CC(C)N (stereo not given) [1,3-dimethylpentylamine] was tested. Which H1.0 immunofluorescence intensity did it give?
Answer: 96.9

Question: For CN1C2CCC1CC(OC(=O)C(CO)c1ccccc1)C2.CN1C2CCC1CC(OC(=O)C(CO)c1ccccc1)C2.O.O=S(=O)(O)O (stereo not given) [Atropine sulfate], which H1.0 immunofluorescence intensity is on record?
Answer: 85.2

Question: CCN(CCCl)Cc1ccccc1Br.Cl [DSP-4 hydrochloride] was tested. Which H1.0 immunofluorescence intensity did it give?
Answer: 92.4

Question: For COc1cc(C2c3cc4c(cc3C(O)C3COC(=O)C23)OCO4)cc(OC)c1O (stereo not given) [4'-Demethylpipodophyllotoxin], which H1.0 immunofluorescence intensity is on record?
Answer: 132

Question: CCCCCCCCCCCCCCCCOCC(COP(=O)([O-])OCC[N+](C)(C)C)OC(C)=O (stereo not given) was tested. Which H1.0 immunofluorescence intensity did it give?
Answer: 102

Question: C=CCN1CCC23c4c5ccc(O)c4OC2C(=NN=C2CCC4(O)C6Cc7ccc(O)c8c7C4(CCN6CC=C)C2O8)CCC3(O)C1C5.Cl.Cl (stereo not given) [Naloxonazine dihydrochloride] was tested. Which H1.0 immunofluorescence intensity did it give?
Answer: 121

Question: With CC1OC(=O)C2CC3CCCCC3C(C=CC3CCCC(C)N3C)C12 (single isomer, unassigned; (+)) [(+)-Himbacine] as the molecule, how does the H1.0 immunofluorescence intensity read?
Answer: 109

Question: For CCCN1CCCC2Cc3[nH]ncc3CC21.Cl (single isomer, unassigned; (-)) [(-)-Quinpirole hydrochloride], which H1.0 immunofluorescence intensity is on record?
Answer: 100

Question: With CC1=CC(=O)c2c(O)cccc2C1=O [Plumbagin] as the molecule, how does the H1.0 immunofluorescence intensity read?
Answer: 326 (active)

Question: With COC(=O)C1(O)CC2OC1(C)n1c3ccccc3c3c4c(c5c6ccccc6n2c5c31)C(=O)NC4 (stereo not given) [K-252a, Nocardiopsis sp.] as the molecule, how does the H1.0 immunofluorescence intensity read?
Answer: 75.8

Question: Which H1.0 immunofluorescence intensity does the source give for NC(Cn1ccc(=O)[nH]c1=O)C(=O)O (stereo not drawn) [S(-)-Willardiine] here?
Answer: 97.6

Question: NCCN(CCN)N(O)N=O [1,1-bis(2-aminoethyl)-2-hydroxy-3-oxotriazane] was tested. Which H1.0 immunofluorescence intensity did it give?
Answer: 95

Question: How did the H1.0 immunofluorescence intensity turn out when NCCCNCCSP(=O)(O)O [Amifostine] was run?
Answer: 98.1

Question: BrC1C(Br)C(Br)C(Br)C(Br)C1Br (stereo not given) was tested. Which H1.0 immunofluorescence intensity did it give?
Answer: 111

Question: How did the H1.0 immunofluorescence intensity turn out when O=C1CCCN1CC#CCN1CCCC1 [Oxotremorine] was run?
Answer: 102

Question: With Cl.Clc1cc(I)cc(Cl)c1NC1=NCCN1 [p-Iodoclonidine hydrochloride] as the molecule, how does the H1.0 immunofluorescence intensity read?
Answer: 85.2

Question: Which H1.0 immunofluorescence intensity does the source give for CCCN1CCCC2Cc3nc(N)ncc3CC21.Cl.Cl (stereo not given) [Quinelorane dihydrochloride] here?
Answer: 106

Question: With COC(=O)CC(O)(CCC(C)(C)O)C(=O)OC1C(OC)=CC23CCCN2CCc2cc4c(cc2C13)OCO4 (stereo not given) [Harringtonine] as the molecule, how does the H1.0 immunofluorescence intensity read?
Answer: 90

Question: CN1C2CCC1CC(OC(=O)C(CO)c1ccccc1)C2.CN1C2CCC1CC(OC(=O)C(CO)c1ccccc1)C2.O=S(=O)(O)O (stereo not given) [Atropine sulfate] was tested. Which H1.0 immunofluorescence intensity did it give?
Answer: 88.9

Question: Which H1.0 immunofluorescence intensity does the source give for CC(=O)C1CCC2C3CCC4CC(O)CCC4(C)C3C(=O)CC12C (stereo not drawn) [5alpha-Pregnan-3alpha-ol-11,20-dione] here?
Answer: 98.7

Question: COc1ccc2c(c1OC)C(=O)OC2C1c2cc3c(cc2CCN1C)OCO3 (single isomer, unassigned; (+)) [(+)-Hydrastine] was tested. Which H1.0 immunofluorescence intensity did it give?
Answer: 89.2

Question: With CC12CCC3C(CCC4=C(O)C(=O)CCC43C)C1CCC2=O (stereo not given) [4-Androsten-4-ol-3,17-dione] as the molecule, how does the H1.0 immunofluorescence intensity read?
Answer: 89.7

Question: COc1ccc2c(c[n+](C)c3c4cc5c(cc4ccc23)OCO5)c1OC.[Cl-] [Chelerythrine chloride] was tested. Which H1.0 immunofluorescence intensity did it give?
Answer: 157 (active)

Question: CCN1CC2(C)CCC(OC)C34C5CC6CCC(O)(C5C(=O)O6)C(C(O)C23)C14 (stereo not given) [Heteratisine] was tested. Which H1.0 immunofluorescence intensity did it give?
Answer: 88.3

Question: How did the H1.0 immunofluorescence intensity turn out when COC1=CC(=O)OC(CCc2ccc3c(c2)OCO3)C1 (stereo not given) [Dihydromethysticin] was run?
Answer: 83.9

Question: For Clc1ccc(C(c2ccc(Cl)cc2)n2cc[n+](CC(OCc3ccc(Cl)cc3Cl)c3ccc(Cl)cc3Cl)c2)cc1.[Cl-] (stereo not given) [Calmidazolium chloride], which H1.0 immunofluorescence intensity is on record?
Answer: 95.3

Question: CC(C)N(CCC(C(N)=O)(c1ccccc1)c1ccccn1)C(C)C (stereo not given) [Disopyramide] was tested. Which H1.0 immunofluorescence intensity did it give?
Answer: 98.5

Question: For CC1OC(=O)C2CC3CCCCC3C(C=CC3CCCC(C)N3C)C12 (stereo not given) [Himbacine], which H1.0 immunofluorescence intensity is on record?
Answer: 87.4

Question: Which H1.0 immunofluorescence intensity does the source give for COc1ccc2c(c[n+](C)c3c4cc5c(cc4ccc23)OCO5)c1OC.[Cl-] [Chelerythrine Chloride] here?
Answer: 123

Question: Which H1.0 immunofluorescence intensity does the source give for COc1ccc2c(c1O)-c1cccc3c1C(C2)N(C)CC3.Cl (stereo not drawn) [R(-)-Apocodeine hydrochloride] here?
Answer: 87.5

Question: With NC(=NN=Cc1ccc(-c2cccc([N+](=O)[O-])c2)o1)N[N+](=O)[O-] [ERK Inhibitor III] as the molecule, how does the H1.0 immunofluorescence intensity read?
Answer: 102

Question: With CCCCCC=CCC=CCC=CCC=CCCCC(=O)NCCO [Anandamide (20:4, n-6)] as the molecule, how does the H1.0 immunofluorescence intensity read?
Answer: 96.7
